ABHD5 PLIN5 PPI: ABHD5-PLIN5 interaction inhibitors, primary screen, cell lysate, split luciferase complementation, luminescence | Split G. princeps luciferase complementation, 4 h | inhibition, % at 4 µM | 360,000 tested, 0.78% active | AID 602281, 2012;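 active = inhibition above the mean inhibition across every tested compound plus 3 SD, cut at about 22% in these data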;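 note: 0% = DMSO only wells and the 100% control is not disclosed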
B2AR ag: beta2AR agonists driving receptor internalization, primary screen, cell-based, FAP fluorogen, flow cytometry; Beta-2 adrenergic receptor (Homo sapiens), P07550; Am2.2-beta2AR cells; response, % (concentration not given with the values); 340,000 tested, 0.43% active; AID 504454, 2011;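 active = response above a set limit, near 3 SD of response in nonfluorescent compounds, cut at about 42% in these data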
NTR1 agonist: agonists of human NTR1, primary screen, imaging, U2OS cells, beta-arrestin-GFP, high content. activation, % at 20 µM. AID 493036, 2011. NTR1-U2OS beta-arrestin-GFP spot imaging, agonist mode. Neurotensin receptor type 1 (Homo sapiens), P30989. 330,000 tested, 0.17% active;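 active = activation at or above 40% of the spot to cytoplasm intensity ratio, with at least 20 cells analyzed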;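 note: 0% = DMSO without peptide and 100% = 100 nM NTR1 peptide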
Granule exo inh: LAMP-1 surface exposure blockers, TALL-104 cells – cell-based, flow cytometry, MLPCN library, primary screen; TALL-104 LAMP-1 surface exposure; cells stimulated with thapsigargin and PMA; inhibition, % at 10 µM; 360,000 tested, 0.66% active;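 active = inhibition above about 55%, limit read from the data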
HTR2A ag: mouse Htr2a agonists via beta-arrestin recruitment, primary screen, cell-based, luminescence | 5-hydroxytryptamine receptor 2A (Mus musculus), P35363 | CHO-K1 mHTR2A beta-arrestin complementation; percent of 30 µM serotonin response | activation, % at 7.6 µM | 360,000 tested, 0.66% active;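 active = activation above a run cutoff, the mean activation of all tested compounds plus 3 SD, cut at about 14% in these data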;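 note: 0% = plate median of compound wells and 100% = 30 µM serotonin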
ABHD5 PLIN5 conf: ABHD5-PLIN5 interaction inhibitors, confirmation, biochemical, luminescence; inhibition, % at 4 µM; 2,200 tested, 67% active; AID 651612, 2012; shares compounds with ABHD5 PLIN5 PPI; in the data active = inhibition above about 23%;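 note: 0% = DMSO vehicle wells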
HNF4 counter: HNF4 dimerization inhibitors, counter-screen for ABHD5-PLIN5 interaction inhibitor project, biochemical, split-luciferase complementation, luminescence | shares compounds with ABHD5 PLIN5 PPI | inhibition, % at 4 µM | 2,200 tested, 77% active | AID 651674, 2012;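 active = mean inhibition across replicate wells exceeding the computed hit threshold, cut at about 13% in these data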;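 note: light from luciferase halves that rejoin when HNF4 fusion proteins dimerize; 0% = DMSO only wells and the 100% control is not given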
* = called active by the depositor; / = not tested or not shown; ! = a repeat was not active. In the library only some 2.3% were active in any assay of this set; here they are far more common.

SMILES	ABHD5 PLIN5 PPI	B2AR ag	NTR1 agonist	Granule exo inh	HTR2A ag	ABHD5 PLIN5 conf	HNF4 counter
O=C1NC(=O)/C(=C/c2ccc(N3CCOCC3)o2)N1	29*	1	-1	1	1	27*	47*
COc1ccc(/C=C/C(=O)c2ccncc2)c2ccccc12	56*	18	2	2	-1	84*	79*
O=C(COc1ccccc1)c1cn(CC(=O)N2CCCC2)c2ccccc12	-3	-4	1	-2	2	/	/
Cc1ccc(/C=C2\C(=O)ON=C2c2ccccc2)o1	-4	5	1	1	-2	/	/
CCN(CC)CCn1c(=N)n(CCO)c2ccccc21	3	0	0	-2	0	/	/
CC(C)/C=C1\CC/C(=C\c2cccnc2)C1=O	39*	5	7	3	0	75*	58*
CCOC(=O)[C@@H]1[C@H]2COc3ccccc3[C@@H]2N2C(=O)N(c3ccc(C)cc3)C(=O)[C@]12C	-3	6	0	3	-3	/	/
O=C(C=Cc1cccc(Cl)c1)c1ccccc1	51*	19	/	-2	-3	97*	94*
CCN1CCN(Cc2ccc(NC(=O)c3ccc(C)c(/C=C/c4cnc(Nc5cc(N6CCNCC6)nc(C)n5)cn4)c3)cc2C(F)(F)F)CC1	28*	-54	-6	36	-9	36*	5
Cc1csc(N=Nc2ccc(N(C)C)cc2)[n+]1[O-]	29*	/	/	7	-10	26*	32*
COc1ccccc1NC(=O)CC(c1ccc(OC(C)C)cc1)c1ccccc1OC (stereo not drawn)	-3	1	1	6	1	/	/
CCCc1nc2sc3ccccc3c(=O)c2c(=O)n1Cc1ccco1	28*	26	/	2	2	52*	74*
CN1C/C(=C/c2ccsc2)C(=O)/C(=C/c2ccsc2)C1	56*	8	-1	27	10	79*	66*
OC(c1cccc(Cl)c1)c1nc(-c2ccoc2)cs1 (stereo not drawn)	27*	/	/	12	5	47*	43*
S=C(NC1CC2CCC1C2)N1CCN(c2cccc(Cl)c2)CC1 (stereo not drawn)	-7	-23	4	1	-5	/	/
Cc1ccc(C)c(S(=O)(=O)N2CCN(CC(=O)NC(C)c3ccccc3)CC2)c1 (stereo not drawn)	-15	-7	0	4	-11	/	/
CCOC(=O)C1CCCCN1C(=O)c1ccc2nc(Cc3ccc(OC)cc3)oc2c1 (stereo not drawn)	5	8	0	3	-6	/	/
COC(=O)[C@@]1(Cc2ccc(OC)cc2)[C@@H]2C(=CC(=O)[C@H]2CC(=O)C(=O)N2CCCC2)CN1C(=O)c1ccccc1	33*	17	23	-5	0	63*	49*
O=c1oc2c(CN3CCCCC3)c(O)ccc2cc1-c1nc2ccccc2[nH]1	3	-4	/	-3	2	/	/
CC(C)(C)c1ccc(Cn2nnc3c(=O)[nH]c(C4CCCN(C(=O)c5cccs5)C4)nc32)cc1 (stereo not drawn)	3	-2	17	37	-14	/	/
Cc1ccc(Cl)cc1NC(=O)C[n+]1ccc(Cc2ccc([N+](=O)[O-])cc2)cc1	24*	3	0	0	9	15	-2
O=C(O)c1ccccc1-c1c2cc(I)c(=O)c(I)c-2oc2c(I)c(O)c(I)cc12	30*!	-3	-3	4	-9	20	11
CC(C)C[C@H](NC(=O)N1c2ccccc2NC(=O)[C@@H]1C(C)C)C(=O)N[C@@H](Cc1ccccc1)C(=O)O	-1	0	-2	0	0	/	/
O=C(O)c1ccccc1Nc1cc(Cl)c2nonc2c1[N+](=O)[O-]	29*	3	0	-2	8	80*	95*
O=C(c1ccco1)N1CCN(Cc2c(Cl)cccc2Cl)CC1	-6	-7	3	7	-1	/	/
SMILES	ABHD5 PLIN5 PPI	B2AR ag	NTR1 agonist	Granule exo inh	HTR2A ag	ABHD5 PLIN5 conf	HNF4 counter
Cc1ccc(OCCNC(=O)CCNS(=O)(=O)c2ccc3ccccc3c2)cc1	-5	5	0	0	-6	/	/
C=CCNc1oc(-c2cccc(Cl)c2)nc1C#N	24*	28	-1	18	4	47*	41*
O=C(C=Cc1ccccc1)c1c[nH]c2ccccc2c1=O	27*	-5	/	5	-2	74*	63*
O=C(C=Cc1ccccc1F)c1ccccc1	69*	/	/	-2	-3	87*	79*
Cc1ccc(-c2nc3cnccn3c2Nc2ccccc2)o1	25*	-12	3	-6	-3	39*	84*
CCOC(=O)C1CCCCN1C(=O)/C(=C/c1ccc(OC)cc1)c1ccc(OC)c(OC)c1 (stereo not drawn)	24*	1	-2	3	-5	-4	0
CC1(C)CC(=O)C=C(NC2=CC3OC(c4ccccc4)OCC3OC2=O)C1 (stereo not drawn)	63*	11	3	37	-3	85*	94*
CN(C)c1ccc(C(=O)/C=C/c2ccco2)cc1	20	-4	-1	1	4	/	/
COc1ccc(/C=C\C(=O)c2c(O)ccc3c(C)cc(=O)oc23)cc1	47*	2	9	5	-8	61*	44*
COc1ccc(OC(=O)c2cccc([N+](=O)[O-])c2)c(C(=O)/C=C/c2cccs2)c1	42*	20	2	2	-4	57*	53*
O=C1/C(=C/c2ccccc2[N+](=O)[O-])COc2ccccc21	58*	8	5	84*	2	79*	76*
COc1ccc(/C=C2\CCC/C(=C\C=N\N(C)C)C2=O)cc1	36*	12	21	37	-1	36*	72*
CCCc1nc(C)c2c(=O)[nH]c(-c3cc(S(=O)(=O)N4CCN(CC)CC4)ccc3OCC)nn12	62*	1	0	4	0	68*	29*
O=C(c1cnn2c(C(F)(F)F)cc(-c3cccs3)nc12)N1CCCC1	3	2	4	0	1	/	/
CCOC(=O)c1c(CSC(=N)N)n(-c2ccccc2)c2cc(Br)c(OC(C)=O)cc12	32*	20	31	81*	-9	29*	30*
COc1ccc(C2=NN(C(=O)COC(=O)c3ccc(S(C)(=O)=O)c([N+](=O)[O-])c3)C(c3ccco3)C2)cc1 (stereo not drawn)	29*	22	39	33	3	51*	90*
COC(=O)CNc1nc(-c2cccnc2)nc2ccccc12	-3	-7	-3	3	1	/	/

Compound activity from PubChem BioAssay.
